Consider 15 compounds from PubChem BioAssay (NCI).

Holding throughout (experiment): NCI-60 one-dose screen, 48 h (100 = growth as untreated, 0 = no growth, -100 = all killed)
Details in all cases: 10 µM unless noted

Assay [1] relates to T-47D breast.
Assay [2] deals with BT-549 breast.
For assay [3], the system named is MDA-MB-435 melanoma.
The subject of assay [4] is SW-620 colon.
Assay [5] relates to MCF7 breast.
The test system of assay [6] is HCT-116 colon.
For assay [7], the system named is KM12 colon.

The structures appear in SMILES notation. The panel holds about 83,000 compounds, 20% with a hit somewhere; the sample as a whole holds those more often.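 Note: values are percent growth. 100 is the growth of untreated cells, values between 100 and 0 indicate rising inhibition; between -100 and 0 indicates cell death.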 A number with no mark means an inactive call. Calls of active or inactive are those of the source. Rule for the calls: active = growth percent below 10; inactive = the rest.

Regarding `NC(=O)CCC(C(=O)O)N1C(=O)c2ccc(O)cc2C1=O` (stereo not given), the growth in assay [1] is 102%; in assay [2], 101%; in assay [3], 94%; in assay [4], 111%; in assay [5], 105%; in assay [6], 109%. For the same compound, the growth in assay [7] was 103%.
As for `CC1(C)CCC(S(=O)(=O)c2ccc3c(c2)/C(=N\O)c2cc(S(=O)(=O)N4CCC(O)(c5cccc(C(F)(F)F)c5)CC4)ccc2-3)CC1`, the growth in assay [1] was -83.4% (active); in assay [2] it was -80.8% (active); in assay [3], -93.5% (active); in assay [4], -92.9% (active); in assay [5] it was -70.9% (active); in assay [6], -87.7% (active). Besides, the growth in assay [7] is -86.7% (active).
On to `Cc1cccc(N2CCN(CC(O)COc3ccc(Cl)cc3)CC2)c1` (stereo not given), for which the growth in assay [1] is 94.4%; in assay [2], 100%; in assay [3], 84.1%; in assay [4], 103%; in assay [5], 121%; in assay [6], 89.9%. Moreover, the growth in assay [7] was 97.1%.
In the case of `C#CCn1cnc2c(Nc3cccc(NC(=O)C=C)c3)ncnc21`, the growth in assay [1] is 72%; in assay [2], 71.5%; in assay [3] it was 82.6%; in assay [4], 99.6%; in assay [5], 80.1%; in assay [6] it was 85.1%. Also, the growth in assay [7] was 96.3%.
With `C=CCc1c2c(c(OC)c3ccoc13)C(=O)/C(=C/c1ccccc1OC)O2`, the growth was 59.8% in assay [1]; 46.1% in assay [2]; 47.8% in assay [3]; 47.2% in assay [4]; 32.6% in assay [5]; 21.4% in assay [6]. The growth in assay [7] was 46.8%.
As to `O=C(Nc1ccc(NC(=O)c2cc(=O)[nH]c3ccccc23)cc1)Nc1cccc(C(F)(F)F)c1`, the growth is 58.1% in assay [1]; 62.8% in assay [2]; 77.1% in assay [3]; 59.6% in assay [4]; 70.7% in assay [5]; 41.1% in assay [6]. Further, the growth in assay [7] is 53.3%.
Take `Cc1ccc2c(n1)C(=O)c1[nH]c3ccccc3c1C2=O`: the growth in assay [1] is 23.2%; in assay [2], 58.5%; in assay [3] it was -87.6% (active); in assay [4], 48.3%; in assay [5], 31.2%; in assay [6], 22%. In assay [7], the growth was 37%.
In the case of `CNC(=O)c1cc(Oc2ccc3c(c2)sc2nc(-c4cc(OC)c(OC)c(OC)c4)cn23)ccn1`, the growth in assay [1] was -4.73% (active); in assay [2], 24%; in assay [3], 51.7%; in assay [4], 77.4%; in assay [5] it was 32.1%; in assay [6], 55.2%. The growth in assay [7] is 66.3%.
As for `Nc1ncnc2c1N=C(c1ccc(Cl)cc1)CC(c1ccc3c(c1)OCO3)N2` (stereo not given), the growth in assay [1] was 93.8%; in assay [2], 95.5%; in assay [3], 101%; in assay [4] it was 100%; in assay [5], 81.2%; in assay [6], 83.7%. In assay [7], the growth was 103%.
With `Fc1cc(F)cc(C(c2c[nH]c3ccccc23)c2c[nH]c3ccccc23)c1`, the growth was 97% in assay [1]; 135% in assay [2]; 103% in assay [3]; 93% in assay [4]; 110% in assay [5]; 89.8% in assay [6]. Further, in assay [7], the growth is 97.5%.
Regarding `CCCCCC(=O)OCC(=O)O[C@@H]1C[C@]2(C(C)C)O[C@@]1(C)[C@@H]1CC[C@@H](C)[C@H]1[C@@H]2OC(=O)/C=C/c1ccccc1`, the growth in assay [1] is 21.4%; in assay [2], 12.6%; in assay [3], 99.4%; in assay [4] it was 48.9%; in assay [5], 26.8%; in assay [6], 74%. For the same compound, the growth in assay [7] is 85%.
Regarding `COc1cc(-c2nc3cc(Cl)c(Cl)cc3[nH]2)ccc1OCC(=O)N=Nc1c(O)[nH]c2ccc([N+](=O)[O-])cc12`, the growth in assay [1] was 66.6%; in assay [2] it was 98.8%; in assay [3] it was 81.9%; in assay [4], 82.7%; in assay [5], 74%; in assay [6], 42.6%. In addition, the growth in assay [7] is 103%.
With `CNc1nc(S(=O)c2ccc(C#N)cc2)nc2ccccc12` (stereo not given), the growth is 62.4% in assay [1]; 74.6% in assay [2]; 88% in assay [3]; 76% in assay [4]; 72.1% in assay [5]; 51.4% in assay [6]. Also, the growth in assay [7] is 99%.
With `COc1cccc(CNc2ncnc3c2ncn3C2OC(CO)C(O)C2O)c1O` (stereo not given), the growth is 16.6% in assay [1]; -9.05% (active) in assay [2]; 5.51% (active) in assay [3]; 6.4% (active) in assay [4]; 65.5% in assay [5]; 10.2% in assay [6]. Moreover, the growth in assay [7] is 36.6%.
As for `O=C1CNC(c2ccccc2)C(c2ccccc2)N1` (stereo not given), the growth was 104% in assay [1]; 82.8% in assay [2]; 105% in assay [3]; 98.5% in assay [4]; 91.8% in assay [5]; 93% in assay [6]. In addition, the growth in assay [7] was 100%.
